# Structures can show the parent of a compound that is named as a salt. In all, about 2,000 compounds were measured (“fractional viability relative to vehicle”: median about 0.91, lowest 2% from about 0.045 on). The sample as a whole holds a higher share of the lowest values than the screen did.
# System: TYKNU
# Experiment: fractional viability relative to vehicle; TYKNU is a high-grade serous ovarian cancer line; higher = less growth inhibition
# Settings: 72 h
# How it was run: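 Drug treatment lasted 72 h, with cells grown at 37 °C in 5% CO2 in RPMI 1640 supplemented with 10% FBS. Beforehand, TYKNU control cells or their lentiCRISPRv2 knockout derivatives had been seeded at 500 cells per well into drug-stamped 384-well plates carrying a ~2100-compound library at 2 or 10 μM, in duplicate. Viability came from Cell Titer Glo luminescence, with averaged duplicate treatment wells normalised to duplicate control wells in the same plate position.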
# [1] = 2uM, genotype: DNM1L knockout (sgDNM1L #1)
# [2] = 2uM, genotype: sgCTRLA1 (non-targeting control)
# [3] = 10uM, genotype: DNM1L knockout (sgDNM1L #1)
# [4] = 10uM, genotype: sgCTRLA1 (non-targeting control)
SMILES,fractional viability [1],fractional viability [2],fractional viability [3],fractional viability [4]
O=S(=O)(CC1CS1)c1ccc(Oc2ccccc2)cc1 (centres undefined),0.744,0.851,0.163,0.172
C[C@](O)(COc1ccc(C#N)cc1)C(=O)Nc1ccc(C#N)c(C(F)(F)F)c1,1,1.13,0.879,1.03
CCN1CCN(C(=O)Cc2ccc(Nc3ncc(F)c(Nc4ccc(C(=O)Nc5ccccc5Cl)cc4)n3)cc2)CC1 [Aurora A Inhibitor I],0.904,0.926,0.0479,0.0775
NC(=O)CN1CC(O)CC1=O (centres undefined) [Oxiracetam],0.755,1.16,0.688,0.976
C#C[C@]1(O)C=C[C@H]2[C@@H]3CCC4=CC(=O)CC[C@@H]4[C@H]3CC[C@@]21CC [Gestodene],1.13,1.04,0.861,0.945
CC1=C(O)C(=O)C=C2C1=CC=C1[C@@]2(C)CC[C@@]2(C)[C@@H]3C[C@](C)(C(=O)O)CC[C@]3(C)CC[C@]12C [Celastrol],0.0457,0.0557,0.0154,0.0139
CC(C)(C)c1cc(C=C(C#N)C#N)cc(Br)c1O,1.21,1.08,1.09,0.939
CCOc1ccccc1-n1c(C(C)N2CCN(C(=O)COc3ccc(Cl)cc3)CC2)nc2ccccc2c1=O (centres undefined) [Erastin],0.123,0.0716,0.0411,0.0416
O=[N+]([O-])/C=C/c1ccc2c(c1)OCO2,0.362,0.336,0.0604,0.0474
Cc1cccc(C(C)c2c[nH]cn2)c1C (centres undefined) [Medetomidine HCl],1.09,1.09,0.755,1.03
O=[N+]([O-])c1ncc[nH]1 [Azomycin],0.753,1.09,0.757,0.975
CC[C@H](C)[C@@H]([C@@H](CC(=O)N1CCC[C@H]1[C@H](OC)[C@@H](C)C(=O)N[C@H](C)[C@@H](O)c1ccccc1)OC)N(C)C(=O)[C@@H](NC(=O)[C@@H](NC)C(C)C)C(C)C [Monomethyl auristatin E (MMAE)],0.0977,0.0889,0.0769,0.0612
Cc1cccc([C@H](C)c2c[nH]cn2)c1C [Dexmedetomidine],1.06,1.23,0.8,1.05
CCCCCCCCCCCCCCCC[n+]1ccccc1 [Cetylpyridinium Chloride],0.216,0.196,0.0152,0.0105
Cc1ccccc1-n1c(Cn2ncc3c(N)ncnc32)nc2cccc(C)c2c1=O,0.87,1.14,0.731,1.15
CCc1c(C(=O)C(N)=O)c2c(OCC(=O)O)cccc2n1Cc1ccccc1,1.09,1.02,0.94,0.973
Cn1cc(C2=C(c3cn(C4CCN(Cc5ccccn5)CC4)c4ccccc34)C(=O)NC2=O)c2ccccc21,0.952,0.961,0.948,0.916
Cc1cc(C(C#N)c2ccc(Cl)cc2)c(Cl)cc1NC(=O)c1cc(I)cc(I)c1O (centres undefined) [Closantel],1.13,1.17,0.948,1.1
Cc1cc(C(C#N)c2ccc(Cl)cc2)c(Cl)cc1NC(=O)c1cc(I)cc(I)c1O (centres undefined) [Closantel Sodium],0.98,1.19,0.879,0.97
COc1ccc(C[C@H]2NC[C@H](O)[C@H]2OC(C)=O)cc1 [Anisomycin],0.109,0.0785,0.118,0.0319
COc1cc(C)[nH]c(=O)c1CNC(=O)c1c(C)n([C@H](C)C2CCOCC2)c2ccccc12,0.85,0.972,0.755,0.698
CCc1cc2c(s1)-n1c(C)nnc1CN=C2c1ccccc1Cl [Etizolam],0.778,1,0.707,0.96
CC(C)(C)[C@]1(O)CC2OC(=O)CC23C(=O)OC2OC(=O)[C@H](O)C231 (some centres undefined) [Bilobalide],0.854,1.09,0.975,1.11
O=C1CCC[C@@H]2[C@H]3CCCN4CCC[C@@H](CN12)[C@@H]34 [(+)-Matrine],0.865,1.03,0.795,1
COc1cc([C@@H]2c3cc4c(cc3[C@H](O)[C@H]3COC(=O)[C@@H]23)OCO4)cc(OC)c1OC [Picropodophyllin (PPP)],0.139,0.142,0.121,0.0713
O=C(NCC1CCOCC1)c1cnc(Nc2ccc(Cl)cc2Cl)nc1C(F)(F)F,1.03,1.32,0.768,1.19
